An excerpt weighted towards active compounds, which were near 8.9% of everything screened.
HPGD inh: inhibitors of human 15-hydroxyprostaglandin dehydrogenase (HPGD); Potency, µM, inactives show top-dose activity change, negative = inhibition, usual class: inhibitors; hit rate 4.3% among 150,000; P15428; purified HPGD, NADH fluorescence kinetic, PGE2 substrate; AID 894; active means well fitted inhibition curve with a large enough effect, not every such curve was filed as active; inconclusive means small, poorly fitted or top-dose-only effect, or another doubt; inactive means no such curve, though single readings can be large or run the other way; further: potency means the concentration at half of the fitted maximal effect
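NADH formation kinetics: reaction with 30 uM PGE2 and 1 mM NAD+ (final), 20 nM enzyme, Tris-HCl pH 8 with Tween 20, after 15 min compound preincubation at room temperature. Fluorescence change, last versus first of five reads.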
ALDH1A1 block: ALDH1A1 (human) enzyme inhibition. AID 1030. P00352. hit rate 7.3% among 220,000. Purified ALDH1A1, NADH fluorescence, propionaldehyde substrate. Potency, µM (titrated, usually from 75.3 µM), without a hit: at the highest dose activity, negative = inhibition, usual class: inhibitors; active means well fitted inhibition curve with a large enough effect, not every such curve was filed as active; inconclusive means small, poorly fitted or top-dose-only effect, or another doubt; inactive means no such curve, though single readings can be large or run the other way;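 further: potency means the concentration at half of the fitted maximal effect; plate controls were no enzyme wells and a reference inhibitor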
Target sequence (P00352 whole entry, looked up): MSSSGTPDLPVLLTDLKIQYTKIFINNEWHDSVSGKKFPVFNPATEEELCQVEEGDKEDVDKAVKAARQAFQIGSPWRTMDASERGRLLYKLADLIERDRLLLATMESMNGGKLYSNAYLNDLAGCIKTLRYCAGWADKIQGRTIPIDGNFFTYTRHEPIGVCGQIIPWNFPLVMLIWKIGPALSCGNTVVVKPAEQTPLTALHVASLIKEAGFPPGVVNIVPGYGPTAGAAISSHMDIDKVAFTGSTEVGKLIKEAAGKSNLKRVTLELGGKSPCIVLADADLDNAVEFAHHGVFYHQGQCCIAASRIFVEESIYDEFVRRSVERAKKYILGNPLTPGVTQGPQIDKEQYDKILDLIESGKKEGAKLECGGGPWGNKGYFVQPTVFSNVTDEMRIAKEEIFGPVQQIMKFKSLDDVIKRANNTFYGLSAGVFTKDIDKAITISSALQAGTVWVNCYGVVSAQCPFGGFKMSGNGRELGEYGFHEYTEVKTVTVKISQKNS
12-hLO inh: 12-hLO (ALOX12) enzyme inhibition; Potency, µM (titrated, usually from 57.1 µM), for inactives: at the highest dose activity change, negative = inhibition, usual class: inhibitors; purified 12-hLO, xylenol orange hydroperoxide absorbance; hit rate 0.12% among 150,000; further: potency means the concentration at half of the fitted maximal effect; nearly all actives have a fitted effect of over 55% in size
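Xylenol orange chromogenic assay: hydroperoxide from 12hLO oxidises Fe(II), giving red-shifted Fe(III)-XO absorbance. Conditions: 150 nM enzyme, 40 uM arachidonic acid, 25 mM Hepes pH 7.0, 0.01% Triton X-100, 30 min, room temperature.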
IMPase Li inh: cell-permeable IMPase inhibitors with lithium potentiation; CHO-M1 cells, IP1 TR-FRET (IP-One), carbachol + lithium; Potency, µM (top dose mostly 59.4 µM), inactives show at the top dose activity, negative = IMPase inhibition, hits mostly inhibitors; hit rate 0.35% among 210,000; AID 1457;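 further: IP1 builds up when IMPase is blocked and the TR-FRET signal falls; potency means the concentration at half of the fitted maximal effect; plate controls were basal vehicle for no effect and high inhibitor control for full effect; nearly all actives have a fitted effect of over 50% in size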
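Lithium-sensitised IP1 accumulation assay; M1-expressing CHO cells treated 30 min at 37C with compound. Competitive antibody detection by time-resolved FRET followed a 10 min room-temperature lysis step.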
IMPase cell inh: membrane-permeable compound that blocks inositol monophosphatase; P97697; CHO-M1 cells, IP1 accumulation, HTRF TR-FRET ratio; inhibition (IP1 accumulation), % at 46.1 µM; 120,000 tested, under 10 active; AID 901; active means well fitted curve in the direction sought with a large enough effect in the signal ratio, not every such curve was filed as active; inconclusive means small, poorly fitted or top-dose-only effect, or a change in a side signal; inactive means no such curve, though single readings can be large or run the other way; the % refers to the signal ratio;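 further: cells stimulated with carbachol in lithium chloride buffer; plate controls were DMSO basal wells for no effect and reference inhibitor wells for full effect; higher means more IMPase inhibition seen as more IP1 and lower FRET ratio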
Target sequence (P97697 whole entry, looked up): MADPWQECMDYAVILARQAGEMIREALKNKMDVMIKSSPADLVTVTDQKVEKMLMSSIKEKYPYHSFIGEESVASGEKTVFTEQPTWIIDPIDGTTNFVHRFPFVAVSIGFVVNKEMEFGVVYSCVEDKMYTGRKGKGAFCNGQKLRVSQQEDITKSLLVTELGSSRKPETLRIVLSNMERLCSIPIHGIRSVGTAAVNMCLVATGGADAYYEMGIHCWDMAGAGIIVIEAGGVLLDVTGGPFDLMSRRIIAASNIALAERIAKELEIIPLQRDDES
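CHO-M1 cells (CHO stably expressing M1 receptor), compound up to 46 uM final, stimulated with carbachol (50 uM as added) in buffer with 50mM LiCl, pH 7.4, 30 min at 37C. Cytosolic IP1 read by TR-FRET; AC50 from Hill fits.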
NPSR antag: antagonists of human neuropeptide S receptor cAMP signaling | Q6W5P4 | CHO-NPSR cells, cAMP TR-FRET, antagonist mode | Potency, µM (series often up to 38.3 µM), inactives show top-dose activity change, negative = inhibition, actives largely listed as inhibitors | hit rate 1% among 220,000 | AID 1461; further: potency means the concentration at half of the fitted maximal effect; nearly all actives have a fitted effect of over 50% in size
Starred values were filed as active, the others as inactive; ? = inconclusive; / = no result given; ! = not active in a repeat; [ ] = dose if it differs, or a comment. Unless noted, the call rests on the fitted dose curve; in most records, active means well fitted curve in the direction sought with a large enough effect; inconclusive means small, poorly fitted or top-dose-only effect, or another doubt; inactive means no such curve, though single readings can be large; an effect the other way counts as inactive or inconclusive. Unless noted, on the % scale 0 is the no-effect control and ±100 the full control effect.

SMILES | HPGD inh | ALDH1A1 block | 12-hLO inh | IMPase Li inh | IMPase cell inh | NPSR antag
CC1CCCN(CC(=O)c2ccc(Cl)c(Cl)c2)C1 (stereo unspecified) | / | 2µM* | / | 15% | / | 12%
C[C@]12CC[C@@H](O)C[C@@H]1CC[C@@H]1[C@@H]2CC[C@]2(C)[C@@H](O)CC[C@@H]12 | -5% | 6% | 3% | 21% | / | -9%
O=c1c2ccccc2nc(SCC2CCCCO2)n1-c1ccccc1 (stereo unspecified) | -8% | 18µM* | -4% | 7% | / | -48%
O=C1NC(=O)N(CCC2=CCCCC2)C(=O)/C1=C\c1cccs1 | 0.32µM* | 1.3µM* | -15% | 6% | / | ?
CC(C)=CCCC(C)C1CC[C@@]2(C)C3=C(CC[C@@]12C)C1(C)CCC(O)C(C)(C)C1CC3 (stereo partly specified) | -9% | 28µM* | -1% | -8% | / | /
CN[C@@H]1C[C@@H](c2ccc(Cl)c(Cl)c2)c2ccccc21 | -14% | -1% | -7% | 16% | 11 | 17%[46.1 µM]
CC(=O)OC[C@]12CCC(C)=C[C@H]1O[C@@H]1[C@H](O)[C@@H](OC(C)=O)[C@@]2(C)[C@]12CO2 | / | / | / | / | / | -38%
COc1ccccc1N1C(=O)NC(=O)/C(=C\c2cnn(-c3ccccc3)c2)C1=O | / | 8.9µM* | / | 9% | / | -44%
COc1ccc(-n2c(-c3ccc(C)cc3)nc3ccccc3c2=O)cc1 | / | 7.9µM* | / | / | / | ?
c1ccc(-c2ccc(C(c3ccccc3)n3ccnc3)cc2)cc1 (stereo unspecified) | ? | 22µM* | -16% | 14% | / | ?
CC(C)=CCSc1nnc([C@@H](N)Cc2c[nH]c3ccccc23)o1 | -7% | ? | -3% | -9%[38.3 µM] | 6 | -4%[46.1 µM]
O=C1NC(=O)N(CCc2ccc(F)cc2)C(=O)/C1=C/c1cccs1 | / | 1.4µM* | / | -4% | / | -15%
CC(=O)Nc1cc(C(=O)N2CCC3(CC2)OCCO3)ccc1Sc1ccc(F)cc1 | / | 3µM* | / | -5% | / | 2%
COc1ccccc1[N+](=O)[O-] | -6% | 25µM* | -1% | 16% | / | /
Fc1ccc(Cn2nnnc2C(c2ccc(Cl)cc2)N2CC=C(c3ccc(F)cc3)CC2)cc1 (stereo unspecified) | -14% | ? | -8% | 16% | / | -30%
COc1ccc(C(=O)c2c(C)n(CCN3CCOCC3)c3cc(I)ccc23)cc1 | -9% | 5µM* | -3% | 32% | 3 | /
CC(COc1ccccc1)N(CCCl)Cc1ccccc1 (stereo unspecified) | 0% | 28µM*! | -6% | 7% | / | ?
CCN1C(=O)NC(=O)/C(=C/c2cc(C)n(-c3sc(C)c(C)c3C#N)c2C)C1=O | 8.9µM* | 0.2µM* | 2% | 6% | / | 3%
CC(=O)[C@H]1CC[C@H]2[C@@H]3CCC4=CC(=O)CC[C@]4(C)[C@H]3CC[C@]12C | 0% | 11µM*! | -7% | 6% | 12 | -25%
C[C@H]1C(=O)O[C@H]2CCN3CC=C(COC(=O)[C@](C)(O)[C@@]1(C)O)C23 (stereo partly specified) | 2% | 0% | -4% | 2% | -7 | /
COc1ccc(CN2C(=O)NC(=O)/C(=C\c3ccco3)C2=O)cc1 | / | ? | / | 17% | / | -50%
CC(=NCc1cccnc1)c1c(O)n(-c2ccccc2)c(=O)[nH]c1=O | -3% | -2% | 2% | -1%[38.3 µM] | -2 | -3%[46.1 µM]
Fc1ccccc1CCNCc1cccc(Cl)c1Cl | -17% | -2% | -1% | 5%[38.3 µM] | 0 | -10%[46.1 µM]
CC1CC[C@@]2(NC1)O[C@@H]1C[C@H]3C4CC=C5C[C@@H](O)CC[C@]5(C)C4CC[C@]3(C)[C@H]1[C@@H]2C (stereo partly specified) | -1% | ? | 2% | 6% | 7 | /
O=[N+]([O-])c1cccc2ccccc12 | -5% | ? | -3% | 2% | / | /
SMILES | HPGD inh | ALDH1A1 block | 12-hLO inh | IMPase Li inh | IMPase cell inh | NPSR antag
Cc1ccc(N2C(=O)NC(=O)/C(=C/c3cnc(-c4ccccc4)nc3)C2=O)cc1C | 20µM* | ? | -18% | 1% | / | -47%
Nc1ccccc1C(=O)OCCc1ccccc1 | ? | ? | 1% | 3% | / | /
Cc1c(C(=O)c2ccc3ccccc3c2)c2cccc3c2n1[C@H](CN1CCOCC1)CO3 | 4% | -14% | -5% | 23% | 3 | /
CCCN(CCC)CCc1c[nH]c2ccc(C(N)=O)cc12 | -24% | -2% | -4% | 9% | -1 | -4%[46.1 µM]
Cc1nn(Cc2ccc(Cl)cc2Cl)c(Cl)c1C(=O)NC1CCCc2ccccc21 (stereo unspecified) | -12% | 13% | 2% | -1% | / | -46%
CCn1c(=O)cc(OCC(=O)N2CCC3(CC2)OCCO3)c2ccccc21 | 0% | -8% | -3% | -8%[38.3 µM] | 5 | -12%[46.1 µM]
O=C1NC(=O)N(c2cccc(Cl)c2)C(=O)/C1=C\c1ccc(Sc2nc3ccccc3[nH]2)o1 | 7.9µM* | 22µM* | ? | -4% | -20 | -44%
COc1ccc(/C=C2\C(=O)NC(=O)N(Cc3ccccc3)C2=O)c(OC)c1OC | / | 10µM* | / | -2% | / | -14%
COc1ccc(C[C@H]2NC[C@H](O)[C@@H]2OC(C)=O)cc1 | -13% | ? | -4% | -2% | -16 | /
CCOc1ccc(N2C(=O)NC(=O)/C(=C\c3cc(OC)c(OC)cc3[N+](=O)[O-])C2=O)cc1 | 28µM* | 11µM* | -15% | 6% | / | -20%
COc1ccc(NC(=O)N2CCC3(CC2)CCN(C(=O)Oc2ccccc2)CC3)cc1 | -13% | 10µM* | -3% | 9% | / | /
O=C(OCC(=O)c1ccc([N+](=O)[O-])cc1)/C(=C\c1ccc(Cl)cc1)NC(=O)c1ccccc1 | -5% | 13µM* | -6% | -4%[38.3 µM] | 9 | -4%[46.1 µM]
COC(=O)C1C2c3ccccc3OC1(C)N=c1s/c(=C/c3cnn(C)c3C)c(=O)n12 (stereo unspecified) | -12% | -2% | -4% | 24%[38.3 µM] | 3 | -20%[46.1 µM]
C[C@@]12CC[C@H]3[C@@H](CCC4=CC(=O)CC[C@]43C)[C@H]1CC[C@H]2C(=O)CO | -6% | 5µM* | -5%[25.6 µM] | 7% | -5[20.6 µM] | /
Fc1ccc2c(c1)nnn2C1CCN(Cc2nnnn2C2CCCCC2)CC1 | -12% | 13µM* | -10% | 30%[38.3 µM] | 0 | ?
CCC(=NCc1ccco1)c1c(O)n(-c2ccc(Cl)cc2)c(=O)[nH]c1=O | / | 9% | / | / | / | -9%
CC1(C)S[C@H]2[C@@H](N)C(=O)N2[C@H]1C(=O)O | 1% | -5% | -2% | 6% | 0 | /
Cc1cccc(-n2c(-c3ccco3)nc3ccccc3c2=O)c1C | / | -4% | / | 9% | / | -17%
Cc1ccc(N2C(=O)NC(=O)/C(=C\c3ccc([N+](=O)[O-])o3)C2=O)cc1 | / | ? | / | 5% | / | -9%
COc1ccc(OCC(=O)N2CCN(Cc3ccc4c(c3)OCO4)CC2)cc1 | / | 1% | / | 5% | / | -6%
CCOP(=O)(OCC)C(NC(=O)c1ccccc1)C(Cl)(Cl)Cl (stereo unspecified) | -10% | -4% | -3% | -7% | / | 3%
COc1cccc(N2CCN(Cc3ccc(Cl)cc3)CC2)c1 | -14% | 10µM* | 0% | 13%[38.3 µM] | 6 | -8%[46.1 µM]
CC(C(=O)c1ccccc1)N1C(=O)c2ccccc2C1=O (stereo unspecified) | -11% | 3% | -3% | 17% | / | 13%
O=C(c1ccc(CNS(=O)(=O)c2ccccc2)cc1)N1CCC2(CC1)OCCO2 | ? | 8.9µM* | -3% | -23%[38.3 µM] | 0 | ?
O=Cc1cn(Cc2cccc([N+](=O)[O-])c2)c2ccccc12 | -17% | 4µM* | -7% | 0% | / | -9%

Screens deposited in PubChem by National Center for Advancing Translational Sciences (NCATS).
